This note sets out measurements from PubChem BioAssay (NCATS).

In experiment [1] the target is Transient receptor potential cation channel subfamily V member 1 (Homo sapiens) (UniProt Q8NER1). Briefly: HTS Assay for Compounds that Act as Enhancers of the Vanilloid Receptor 1 (AID 488979). Also: 0% is about no effect. The essentials: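 Calcium influx kinetics via Fluo-8 (480/520 nm) in TRPV1-expressing cells, 2000/well cultured overnight at 35.5C. Compound-alone read 3 min (agonist phase), followed by EC20 capsaicin challenge for 2 min (enhancer phase).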

Experiment [2] concerns the target Thyrotropin receptor (Homo sapiens) (UniProt P16473). Nature of the experiment: qHTS Assay for Antagonists of the Thyroid Stimulating Hormone Receptor (AID 488980). Also: series mostly up to about 58 µM; 0% is about no effect. The essentials:
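HEK293 cells transfected with human TSHR, suspended in HEPES-buffered HBSS with 70 uM RO 20-1724, were treated with compounds plus TSH at EC80 (4 nM final). cAMP was measured by competitive HTRF (cryptate anti-cAMP antibody, cAMP-d2 acceptor).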
Background: Quantitative high-throughput screening tests each substance at several concentrations.

Experiment [3] concerns the target D(1A) dopamine receptor (Homo sapiens) (UniProt P21728). Briefly: HTS Assay for Allosteric Agonists of the Human D1 Dopamine Receptor: Primary Screen for Agonists (AID 488981). Also: 0% is about no effect. The essentials: (§1)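 Calcium flux in an inducible, force-coupled HEK293 Trex D1 line (overnight at 30 C): agonist mode is the 180 s kinetic read after compound; potentiator mode is the following 180 s read after dopamine at EC20.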

Experiment [4] shares this target. Nature of the experiment: HTS Assay for Allosteric Agonists of the Human D1 Dopamine Receptor: Primary Screen for Potentiators (AID 488982). Also: 0% is about no effect. The essentials:
as §1

The target is the same in experiment [5]. Briefly: HTS Assay for Allosteric Agonists of the Human D1 Dopamine Receptor: Primary Screen for Antagonists (AID 488983).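 Also: calcium flux response to an EC80 dopamine challenge measured with no-wash dye; % is scaled to controls: 0 for no effect and ±100 for the full control effect; nearly all actives have a fitted effect of over 65% in size.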 An outline of the steps:
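Calcium flux readout, no-wash dye, inducible HEK293 T-REx D1 line (force-coupled). Compound added after 10 s baseline, 180 s kinetic read; then dopamine at EC80, further 180 s read.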

A short description of experiment [6]: Validation screen for small molecules that induce genotoxicity in human embryonic kidney (HEK293T) cells expressing luciferase-tagged ELG1 (AID 493106). Also: 0% is about no effect. An outline of the steps:
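qHTS format; 2,000 HEK293T ELG1-luc cells/well; 23 nL compound via pin tool; 16 hr, 37 °C/5% CO2; ONE-Glo, 30 min RT; luminescence read.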

For experiment [7], the target named is ATPase family AAA domain-containing protein 5 (Homo sapiens) (UniProt Q96QE3). Briefly: Validation screen for small molecules that inhibit ELG1-dependent DNA repair in human embryonic kidney (HEK293T) cells expressing luciferase-tagged ELG1 (AID 493107). Also: nearly all actives have a fitted effect of over 70% in size. Also: potency is read from the fitted curve at half-maximal effect. An outline of the steps: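 ELG1-luciferase HEK293T reporter; 5-fluorouridine + compound/DMSO, 16 hr, 37 °C, 5% CO2; ONE-Glo 30 min RT; luminescence read, qHTS format.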

A short description of experiment [8]: Nrf2 qHTS screen for inhibitors: Validation (AID 493153; active = well fitted inhibition curve with a large enough effect in the main read-out, with a control signal flat, not every such curve was filed as active). The following applies: Potency: luciferase luminescence; viability change: measured here: cytotoxicity max response. The essentials: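 Concentration-response test in A549 ARE_Fluc reporter cells (5% FBS OPTI-MEM), compound exposure 18-24 h at 37°C, 5% CO2. Cell viability measured first by CellTiter-Fluor fluorescence; ARE-driven luciferase luminescence then measured as Nrf2 activity.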

Experiment [9] can be described thus: qHTS for Inhibitors of Cell Surface uPA Generation: Validation Assay (AID 493164).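 Also: RAW 264.7 macrophage cells exposed to compound for 18 h; 0% is about no effect.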 The essentials:
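Compounds are titrated over seven points (2.45 nM–38.3 uM final) onto pre-plated RAW 264.7 cells and incubated for 18 h. Retained intracellular ATP, measured with ATP-Lite, indicates blocked lethal factor entry.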

Experiment [10] deals with Galactokinase (Homo sapiens) (UniProt P51570). Nature of the experiment: qHTS Validation Assay for Inhibitors of Human Galactokinase (GALK) (AID 493189). Also: 0% is about no effect. An outline of the steps:
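GALK (5 nM) with 35 uM ATP and 100 uM galactose in HEPES pH8.0, MgCl2, NaCl, DTT, BSA; 1 h at room temperature. Residual ATP read by Kinase-Glo Plus luminescence after 10 min.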

The nature of experiment [11]: Validation screen for small molecules that induce DNA re-replication in SW480 colon adenocarcinoma cells (AID 504364). Also: 0% is about no effect. An outline of the steps:
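Read-out: total Hoechst intensity of nuclei by fluorescence scanning imager; hits raise the fraction of nuclei with elevated DNA content. Cells received compound for 48 hr at 37 C before a 40 min stain.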

Experiment [12] addresses Peptidyl-prolyl cis-trans isomerase NIMA-interacting 1 (Homo sapiens) (UniProt Q13526). Briefly: qHTS Validation Assay to Find Inhibitors of Pin1 (AID 504536; active = well fitted inhibition curve with a large enough effect in the polarisation, with a control signal flat, not every such curve was filed as active; the % refers to the polarisation;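 also: 0% = full Pin1 enzyme wells and -100% = no-enzyme wells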). An outline of the steps:
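Fluorescence polarization competition: compounds (titration) displace HiFluor-488-labeled Pin1-1b peptide from Pin1 (0.3 uM final) in pH 7.5 HEPES buffer with DTT, 10 min at room temperature; %Activity normalized to no-enzyme wells, curves fitted.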

The target of experiment [13] is Phosphoglycerate kinase, glycosomal (Trypanosoma brucei brucei) (UniProt P07378). Nature of the experiment: qHTS Validation Assay to Find Inhibitors of Phosphoglycerate Kinase (AID 504547).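 Also: control wells lack PGK and mark full inhibition.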 An outline of the steps:
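Luminescence end-point (Kinase-Glo Plus, 10 min) after a 60 min room-temperature coupled reaction. GAPDH at 100nM final supplies 1,3-BPG to PGK. Buffer: 100mM TEA pH 7.6, 5mM MgCl2, 0.01% Tween-20. Wells lacking PGK served as controls.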

For experiment [14], the target named is phosphoglycerate mutase (Leishmania major) (UniProt Q4Q090). Nature of the experiment: qHTS Validation Assay to Find Inhibitors of Phosphoglycerate Mutase (AID 504548). Also: series mostly up to about 58 µM; % is scaled to controls: 0 for no effect and ±100 for the full control effect. The settings on record: Potency: inhibition qHTS. The essentials: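 Lm PGAM at 1.25 nM final with substrate in 100 mM TEA pH 7.6, 5 mM MgCl2, 0.01% Tween-20; 45 min at room temperature. Kinase-GloPlus added, 10 min, end-point luminescence read.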

The target of experiment [15] is Ubiquitin carboxyl-terminal hydrolase 1 (Homo sapiens) (UniProt O94782). Briefly: Inhibitors of USP1/UAF1: Pilot qHTS (AID 504865).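 Also: rhodamine fluorescence freed from ubiquitin-rhodamine substrate followed over time; top concentration of the series differs between compounds; % is scaled to controls: 0 for no effect and ±100 for the full control effect; nearly all actives have a fitted effect of over 35% in size.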 The essentials: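 USP1/UAF1 complex (1nM) preincubated with compound 15 min at room temperature, then Ub-Rho substrate (150nM final) added. Fluorescence read kinetically at 480/540 nm, 6 reads every 60 seconds. Buffer: 50mM HEPES pH 7.8, 0.5mM EDTA, 0.1 mg/ml BSA, 1mM TCEP, 0.01% Tween-20.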

A short description of experiment [16]: qHTS for Inhibitors of ATXN expression: Validation of Cytotoxic Assay (AID 588349). Also: % is scaled to controls: 0 for no effect and ±100 for the full control effect. The essentials:
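Cytotoxicity counter-screen: HEK293 cells exposed to compound titrations, 72 hr, 37 degrees C. Read-out is intracellular ATP (CellTiter Glo luminescence) as a viability measure.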

Experiment [17] can be described thus: qHTS for Inhibitors of ATXN expression: Validation (AID 588378). Also: series mostly up to about 57 µM; % is scaled to controls: 0 for no effect and ±100 for the full control effect; nearly all actives have a fitted effect of over 75% in size. An outline of the steps: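 Luminescence from an ATXN2-FFLuc reporter in HEK293 cells served as read-out after 24 h compound treatment at 37 degrees C; CellTiter-Fluor fluorescence was recorded first to assess viability.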
Experiment [18] deals with Thyrotropin-releasing hormone receptor (Homo sapiens) (UniProt P34981). Nature of the experiment: qHTS for Small Molecule Agonists and Allosteric Enhancers of Human TRH Receptor: Validation Screen for Agonists (AID 493127;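 active = calcium activation more than 3 SD above the typical response in the agonist read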;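 also: intracellular calcium rise by fluo-8 fluorescence before TRH EC20 addition; 0% is about no effect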). The following applies: TRH receptor agonist cell assay; at 2 µM; stronger effect = higher value. The essentials: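 Read-out: intracellular calcium release measured kinetically by FDSS (fluo-8, ex 480/em 530 nm), 1 reading/s after a 10-cycle baseline. TRHR cells, 2000/well, cultured 18 h at 33.5C, dye-loaded at room temp. Compound-evoked positive calcium signal flags agonists.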

Results filed as inconclusive are left out. Active and inactive are the calls of the source. Unless noted, calls follow the shape of the dose curve; as a rule, active = well fitted curve in the direction sought with a large enough effect; inconclusive = small, poorly fitted or top-dose-only effect, or another doubt; inactive = no such curve, though single readings can be large; an effect the other way counts as inactive or inconclusive.

Chain of Thyrotropin receptor (Homo sapiens) (P16473 whole entry, looked up): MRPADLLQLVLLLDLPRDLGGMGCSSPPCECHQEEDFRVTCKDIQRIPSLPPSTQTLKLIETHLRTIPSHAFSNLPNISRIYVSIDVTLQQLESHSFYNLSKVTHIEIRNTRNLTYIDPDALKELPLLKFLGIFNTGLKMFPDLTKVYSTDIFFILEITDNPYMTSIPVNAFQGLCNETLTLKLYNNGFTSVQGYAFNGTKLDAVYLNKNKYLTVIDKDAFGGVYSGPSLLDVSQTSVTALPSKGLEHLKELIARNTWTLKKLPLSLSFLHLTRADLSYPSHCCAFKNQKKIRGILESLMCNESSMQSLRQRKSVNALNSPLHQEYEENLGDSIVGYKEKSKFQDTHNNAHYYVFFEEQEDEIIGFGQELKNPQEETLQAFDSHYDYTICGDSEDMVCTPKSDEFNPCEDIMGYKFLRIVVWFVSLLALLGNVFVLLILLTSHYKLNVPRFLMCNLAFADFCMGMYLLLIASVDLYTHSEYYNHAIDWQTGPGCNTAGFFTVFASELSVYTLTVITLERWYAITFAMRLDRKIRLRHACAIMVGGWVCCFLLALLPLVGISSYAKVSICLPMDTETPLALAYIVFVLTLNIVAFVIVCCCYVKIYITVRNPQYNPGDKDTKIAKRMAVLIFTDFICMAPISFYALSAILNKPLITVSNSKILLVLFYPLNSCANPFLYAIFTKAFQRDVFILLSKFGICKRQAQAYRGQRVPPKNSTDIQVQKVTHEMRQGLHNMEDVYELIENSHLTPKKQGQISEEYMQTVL
Chain of D(1A) dopamine receptor (Homo sapiens) (P21728 whole entry, looked up): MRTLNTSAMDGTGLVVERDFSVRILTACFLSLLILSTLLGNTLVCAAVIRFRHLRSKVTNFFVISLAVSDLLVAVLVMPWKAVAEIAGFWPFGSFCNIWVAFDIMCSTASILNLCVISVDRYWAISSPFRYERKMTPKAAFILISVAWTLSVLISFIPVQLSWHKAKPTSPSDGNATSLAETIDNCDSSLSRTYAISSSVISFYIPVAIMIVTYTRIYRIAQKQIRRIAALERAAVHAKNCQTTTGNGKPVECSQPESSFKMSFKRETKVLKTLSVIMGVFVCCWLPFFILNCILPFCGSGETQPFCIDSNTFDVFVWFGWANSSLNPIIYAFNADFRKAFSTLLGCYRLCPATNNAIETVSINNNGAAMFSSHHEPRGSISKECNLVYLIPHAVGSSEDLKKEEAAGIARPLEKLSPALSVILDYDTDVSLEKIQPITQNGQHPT
Chain of Galactokinase (Homo sapiens) (P51570 whole entry, looked up): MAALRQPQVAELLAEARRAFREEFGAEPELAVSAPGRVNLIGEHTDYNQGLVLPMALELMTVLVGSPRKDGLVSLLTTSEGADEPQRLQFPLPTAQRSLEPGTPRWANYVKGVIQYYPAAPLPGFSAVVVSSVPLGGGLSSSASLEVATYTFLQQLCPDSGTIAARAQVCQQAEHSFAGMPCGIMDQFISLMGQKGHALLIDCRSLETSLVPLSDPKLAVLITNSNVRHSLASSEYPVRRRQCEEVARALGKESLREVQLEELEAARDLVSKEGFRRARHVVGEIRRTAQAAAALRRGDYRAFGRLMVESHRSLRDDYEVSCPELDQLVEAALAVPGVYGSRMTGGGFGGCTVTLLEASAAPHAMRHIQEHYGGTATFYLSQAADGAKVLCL
Chain of ATPase family AAA domain-containing protein 5 (Homo sapiens) (Q96QE3 whole entry, looked up, the tested form may be a part): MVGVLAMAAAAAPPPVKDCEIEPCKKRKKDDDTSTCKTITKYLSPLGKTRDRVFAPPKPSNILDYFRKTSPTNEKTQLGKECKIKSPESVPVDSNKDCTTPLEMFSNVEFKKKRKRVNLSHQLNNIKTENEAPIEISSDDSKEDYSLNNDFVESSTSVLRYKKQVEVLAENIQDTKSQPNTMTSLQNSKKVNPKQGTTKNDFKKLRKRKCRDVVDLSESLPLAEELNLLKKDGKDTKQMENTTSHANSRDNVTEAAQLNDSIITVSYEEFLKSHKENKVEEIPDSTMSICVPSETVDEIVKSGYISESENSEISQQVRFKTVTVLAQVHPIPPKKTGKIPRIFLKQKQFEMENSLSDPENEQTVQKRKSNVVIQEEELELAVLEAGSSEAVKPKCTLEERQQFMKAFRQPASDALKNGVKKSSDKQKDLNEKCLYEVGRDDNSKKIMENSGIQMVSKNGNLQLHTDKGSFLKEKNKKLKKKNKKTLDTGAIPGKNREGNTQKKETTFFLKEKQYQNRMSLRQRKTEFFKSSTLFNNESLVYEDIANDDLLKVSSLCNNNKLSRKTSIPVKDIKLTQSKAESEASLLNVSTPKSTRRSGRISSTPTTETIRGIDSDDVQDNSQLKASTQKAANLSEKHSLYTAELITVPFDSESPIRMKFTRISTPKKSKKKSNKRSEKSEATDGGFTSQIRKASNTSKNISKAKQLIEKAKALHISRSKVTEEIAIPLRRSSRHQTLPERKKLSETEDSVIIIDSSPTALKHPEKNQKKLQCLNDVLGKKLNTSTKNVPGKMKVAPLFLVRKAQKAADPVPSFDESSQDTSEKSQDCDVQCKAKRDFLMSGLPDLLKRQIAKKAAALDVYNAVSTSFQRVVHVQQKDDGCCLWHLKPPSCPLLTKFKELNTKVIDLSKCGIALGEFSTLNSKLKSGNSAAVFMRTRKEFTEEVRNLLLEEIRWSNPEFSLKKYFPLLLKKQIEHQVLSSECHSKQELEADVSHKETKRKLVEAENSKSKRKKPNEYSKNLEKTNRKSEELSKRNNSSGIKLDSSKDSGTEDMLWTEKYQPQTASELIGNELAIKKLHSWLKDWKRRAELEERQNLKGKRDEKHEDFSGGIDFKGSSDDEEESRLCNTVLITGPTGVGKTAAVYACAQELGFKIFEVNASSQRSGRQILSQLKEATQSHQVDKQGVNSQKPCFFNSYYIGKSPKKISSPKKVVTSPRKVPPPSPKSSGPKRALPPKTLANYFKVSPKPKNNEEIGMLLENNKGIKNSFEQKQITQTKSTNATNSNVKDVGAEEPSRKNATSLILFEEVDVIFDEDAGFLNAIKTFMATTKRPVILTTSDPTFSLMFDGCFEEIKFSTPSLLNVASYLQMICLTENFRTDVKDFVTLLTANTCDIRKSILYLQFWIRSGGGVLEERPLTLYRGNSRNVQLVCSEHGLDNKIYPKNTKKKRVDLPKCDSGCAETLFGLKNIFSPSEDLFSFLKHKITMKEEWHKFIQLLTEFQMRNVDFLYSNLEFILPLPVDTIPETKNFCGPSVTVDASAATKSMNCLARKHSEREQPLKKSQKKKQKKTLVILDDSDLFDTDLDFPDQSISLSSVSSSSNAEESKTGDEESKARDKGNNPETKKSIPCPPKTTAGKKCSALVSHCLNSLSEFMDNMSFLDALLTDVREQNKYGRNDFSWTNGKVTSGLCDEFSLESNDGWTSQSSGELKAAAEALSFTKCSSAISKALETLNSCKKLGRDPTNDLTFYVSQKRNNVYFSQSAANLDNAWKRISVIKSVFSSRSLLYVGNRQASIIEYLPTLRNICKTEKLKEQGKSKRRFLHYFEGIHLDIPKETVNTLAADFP
Chain of Transient receptor potential cation channel subfamily V member 1 (Homo sapiens) (Q8NER1 whole entry, looked up): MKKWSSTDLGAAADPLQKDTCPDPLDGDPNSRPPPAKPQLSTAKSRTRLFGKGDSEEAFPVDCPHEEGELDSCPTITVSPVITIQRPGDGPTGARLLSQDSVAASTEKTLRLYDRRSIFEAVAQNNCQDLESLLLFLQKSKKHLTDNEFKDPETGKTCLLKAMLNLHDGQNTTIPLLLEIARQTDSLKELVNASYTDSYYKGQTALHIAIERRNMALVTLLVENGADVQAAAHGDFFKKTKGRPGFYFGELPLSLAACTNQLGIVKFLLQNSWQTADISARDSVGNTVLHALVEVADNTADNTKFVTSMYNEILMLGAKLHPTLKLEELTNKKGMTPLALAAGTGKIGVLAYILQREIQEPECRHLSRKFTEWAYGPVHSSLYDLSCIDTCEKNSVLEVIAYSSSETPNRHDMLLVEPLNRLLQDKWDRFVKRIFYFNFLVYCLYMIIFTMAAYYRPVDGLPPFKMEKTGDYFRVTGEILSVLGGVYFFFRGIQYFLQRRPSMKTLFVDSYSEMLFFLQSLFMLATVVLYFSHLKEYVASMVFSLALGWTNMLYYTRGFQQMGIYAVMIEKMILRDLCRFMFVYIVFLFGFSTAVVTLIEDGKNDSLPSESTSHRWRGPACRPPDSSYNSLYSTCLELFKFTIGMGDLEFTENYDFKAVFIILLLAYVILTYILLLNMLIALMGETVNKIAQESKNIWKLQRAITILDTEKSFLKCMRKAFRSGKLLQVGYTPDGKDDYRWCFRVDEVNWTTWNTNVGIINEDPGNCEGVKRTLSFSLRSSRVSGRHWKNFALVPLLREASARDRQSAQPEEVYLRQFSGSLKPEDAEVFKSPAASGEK
Chain of Phosphoglycerate kinase, glycosomal (Trypanosoma brucei brucei) (P07378 whole entry, looked up): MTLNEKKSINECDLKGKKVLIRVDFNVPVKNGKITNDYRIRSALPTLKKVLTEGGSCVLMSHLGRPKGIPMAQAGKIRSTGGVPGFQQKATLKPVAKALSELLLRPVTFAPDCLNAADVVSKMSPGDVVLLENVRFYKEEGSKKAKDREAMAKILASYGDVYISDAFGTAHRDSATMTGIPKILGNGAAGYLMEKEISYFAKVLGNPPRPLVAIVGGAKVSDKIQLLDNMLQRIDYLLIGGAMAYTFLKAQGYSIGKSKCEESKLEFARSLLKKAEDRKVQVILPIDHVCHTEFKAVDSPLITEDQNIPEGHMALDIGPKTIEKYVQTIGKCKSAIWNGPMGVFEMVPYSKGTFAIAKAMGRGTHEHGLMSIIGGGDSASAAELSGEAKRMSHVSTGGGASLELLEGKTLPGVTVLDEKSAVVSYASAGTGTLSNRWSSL
Chain of Peptidyl-prolyl cis-trans isomerase NIMA-interacting 1 (Homo sapiens) (Q13526 whole entry, looked up): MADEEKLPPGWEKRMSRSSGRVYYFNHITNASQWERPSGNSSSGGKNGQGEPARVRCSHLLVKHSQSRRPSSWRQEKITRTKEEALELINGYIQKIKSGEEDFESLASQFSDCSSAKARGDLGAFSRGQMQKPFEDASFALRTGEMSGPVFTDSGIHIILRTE

Take `CCSC(=N)N`: the outcome in experiment [1], in [2] and in [9] was inactive. Further, the Potency entry in experiment [3], in experiment [4], in experiment [5], in experiment [6], in experiment [7] and in [8] was “inactive” in each case. Besides, the Potency entry in experiment [10], in experiment [11], in [12], in [13], in [14] and in experiment [15] was “inactive” each time. In experiment [16], the Potency entry was “inactive”. For the same compound, the viability change in experiment [8] is 0.659%.
As to `N=S(=O)(O)Cc1noc2ccccc12`, the result in experiment [1], in [2] and in experiment [9] was inactive. The Potency entry in experiment [3], in experiment [4], in experiment [5], in experiment [6], in experiment [7] and in experiment [8] was “inactive” in each case. Moreover, the Potency entry in [10], in experiment [11], in [12], in experiment [13], in experiment [14] and in experiment [15] was “inactive” in each case. Moreover, the Potency result in experiment [17] is “inactive”. Besides, in experiment [8], the viability change worked out at 0.163%.
Take `CNCCNS(=O)(=O)c1cccc2cnccc12`: the outcome in experiment [1] and in experiment [2] was inactive. The Potency result in [3], in [4], in experiment [5], in [6], in [10] and in [11] was “inactive” each time. Also, the Potency result in experiment [12], in [14], in experiment [15] and in experiment [16] was “inactive” throughout. In experiment [7], the Potency was 9.2 µM (active). For the same compound, the activation in experiment [18] was 1.44% (inactive).
For the compound `COc1ccc2c(c1)c(CC(=O)O)c(C)n2Cc1ccc(Cl)cc1`, the outcome in experiment [1], in experiment [2] and in [9] was inactive. The Potency entry in experiment [3], in experiment [4], in experiment [5], in experiment [6], in experiment [7] and in [10] was “inactive” throughout. Moreover, the Potency result in [11], in experiment [12], in experiment [13], in [14], in [15] and in [16] was “inactive” throughout. Further, in [17], the Potency result is “inactive”.
Turning to `CC[C@H](NC(=O)c1c(C)c(-c2ccccc2)nc2ccccc12)c1ccccc1`, the result in [1] and in experiment [2] was inactive. Besides, the Potency entry in [3], in experiment [4], in experiment [5], in experiment [6], in [7] and in [10] was “inactive” in each case. Also, the Potency entry in [13], in experiment [14], in experiment [15] and in [16] was “inactive” throughout.
Take `CN[C@H](CC(=O)O)C(=O)O`: the outcome in [1] and in [2] was inactive. Moreover, the Potency entry in experiment [3], in experiment [4], in experiment [5], in [6], in experiment [7] and in experiment [8] was “inactive” throughout. In addition, the Potency result in experiment [10], in experiment [11], in experiment [12], in experiment [13], in experiment [14] and in experiment [15] was “inactive” each time. Further, the Potency result in experiment [16] and in [17] was “inactive” each time. Moreover, in experiment [8], the viability change is -4.15%.
With `Cc1cccc(C)c1OCC(N)C(C)C` (centres undefined), the result in experiment [1], in [2] and in experiment [9] was inactive. The Potency result in experiment [3], in experiment [4], in experiment [5], in experiment [6], in experiment [7] and in [8] was “inactive” each time. The Potency result in experiment [10], in experiment [11], in experiment [12], in experiment [14], in experiment [15] and in experiment [16] was “inactive” each time. Moreover, the viability change in experiment [8] came to 4.6%.
As to `NCCCCN`, the outcome in experiment [1], in experiment [2] and in [9] was inactive. The Potency entry in [3], in experiment [4], in experiment [5], in [6], in experiment [8] and in experiment [10] was “inactive” in each case. Besides, the Potency result in [11], in [12], in [13], in experiment [14], in experiment [15] and in experiment [16] was “inactive” throughout. Moreover, the activation in [18] is 1.31% (inactive). Further, the viability change in experiment [8] was -1.47%.
As to `COC(=O)[C@H](NC(=O)c1cc(-c2ccccc2)nc2ccccc12)c1ccccc1`, the result in experiment [1], in experiment [2] and in experiment [9] was inactive. Moreover, the Potency result in [3], in [4], in experiment [5], in experiment [6], in experiment [8] and in experiment [10] was “inactive” in each case. Moreover, the Potency entry in [11], in experiment [12], in experiment [13], in experiment [14], in [15] and in experiment [16] was “inactive” each time. In addition, the Potency entry in experiment [17] was “inactive”. The activation in experiment [18] was -5.81% (inactive). In experiment [8], the viability change is -11.1%.
